Bioassay records as filed in PubChem BioAssay.
BRCT inh green = inhibitors of human BRCA1 BRCT-phosphoprotein interaction (green fluorophore) | 75,000 compounds, 0.05% hits | Potency, µM (series often up to 76.9 µM), inactives show at the highest dose activity change, negative = inhibition, usual class: inhibitors | BRCA1 BRCT-phosphopeptide binding, green fluorescence polarization | AID 875 | P38398;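 note: potency is the fitted concentration of half-maximal effect; plate controls were peptide without protein for full effect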
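Fluorescence polarization: His-tagged BRCT (~35 kDa BRCA1 C-terminus, 250 nM) bound to 100 nM fluorescein-labeled phosphorylated 10-aa BACH1 peptide, pH 7.3 phosphate buffer with DTT and Tween 20. Compounds incubated 12 min at room temperature; inhibition read as lowered polarization.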
Pol III holo inh = blocks replication by bacterial DNA polymerase III holoenzyme; AID 603; reconstituted DNA polymerase III holoenzyme replication, biochemical; Potency, µM (highest dose often 57.1 µM), for the others: top-dose activity change, negative = inhibition; 71,000 compounds, 0.25% hits; note: potency is the fitted concentration of half-maximal effect; % is set by controls: 0 for no effect and ±100 for the full control effect
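Reconstituted *E. coli* holoenzyme (0.35 nM Pol III, 1 nM beta, 154 nM SSB, 2 nM primase) was preincubated with compound for 15 min at RT. Synthesis on 1.4 nM ssM13Gori ran 35 min, then was stopped with PicoGreen/EDTA and read as dsDNA fluorescence.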
ALOX15 inhib = inhibitors of human 15-lipoxygenase (ALOX15) | purified 15hLO-1, xylenol orange hydroperoxide absorbance | AID 887 | 74,000 compounds, 1.4% hits | Potency, µM (titrated, usually from 57.1 µM), for inactives: at the highest dose activity change, negative = inhibition, hits mostly inhibitors; note: potency is the fitted concentration of half-maximal effect; % is set by controls: 0 for no effect and ±100 for the full control effect; nearly all actives have a fitted effect of over 55% in size
Target sequence (P16050 whole entry, looked up): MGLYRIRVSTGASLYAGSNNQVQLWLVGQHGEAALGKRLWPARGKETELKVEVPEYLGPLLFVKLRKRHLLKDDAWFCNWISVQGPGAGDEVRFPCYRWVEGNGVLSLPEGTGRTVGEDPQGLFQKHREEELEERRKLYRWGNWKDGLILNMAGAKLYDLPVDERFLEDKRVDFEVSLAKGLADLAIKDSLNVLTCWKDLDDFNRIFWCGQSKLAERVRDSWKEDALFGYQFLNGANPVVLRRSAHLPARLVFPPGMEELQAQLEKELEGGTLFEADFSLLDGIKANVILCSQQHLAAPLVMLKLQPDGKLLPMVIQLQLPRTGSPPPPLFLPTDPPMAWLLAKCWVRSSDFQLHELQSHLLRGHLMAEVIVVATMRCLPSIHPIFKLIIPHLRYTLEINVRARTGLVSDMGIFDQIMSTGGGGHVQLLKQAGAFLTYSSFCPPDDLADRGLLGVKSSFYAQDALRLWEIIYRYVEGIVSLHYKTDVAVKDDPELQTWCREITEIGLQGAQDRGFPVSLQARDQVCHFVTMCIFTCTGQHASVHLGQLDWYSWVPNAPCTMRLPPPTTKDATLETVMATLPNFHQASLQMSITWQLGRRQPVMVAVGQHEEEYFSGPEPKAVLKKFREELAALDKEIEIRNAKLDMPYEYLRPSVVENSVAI
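Compounds were preincubated 15 min at room temperature with 40 nM purified human enzyme (25 mM Hepes pH 7.5, 0.01% Triton X-100); 50 uM arachidonic acid reacted 6 min. Fe-xylenol orange detection, 30 min, absorbance ratio 573/405 nm.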
BRCT inh red = inhibitors of human BRCA1 BRCT-phosphoprotein interaction (red fluorophore) | P38398 | BRCT-phosphopeptide binding, red fluorescence polarization | Potency, µM (doses to about 76.9 µM), without a hit: at the highest dose activity change, negative = inhibition, usual class: inhibitors | 75,000 compounds, 0.03% hits; note: % is set by controls: 0 for no effect and ±100 for the full control effect
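Rhodamine-labelled pBACH1 10-mer (100 nM) bound to BRCT domain (100 nM) at pH 7.3; compounds incubated 12 min room temperature, polarization read. Free peptide defines full inhibition; unlabelled decapeptide titrated as control.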
ERK AVP inh = inhibitors of vasopressin-stimulated ERK signaling pathway; HEK293-V1b, vasopressin-stimulated pERK AlphaScreen; Potency, µM (series often up to 57.5 µM), for inactives: at the highest dose activity, negative = inhibition, most hits filed as inhibitors; 72,000 compounds, 0.99% hits; AID 995; note: potency is the fitted concentration of half-maximal effect; % is set by controls: 0 for no effect and ±100 for the full control effect; nearly all actives have a fitted effect of over 55% in size
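HEK293 cells stably expressing V1b receptor, seeded overnight in 1% FBS, were treated with compounds for 30 min at 37C, then stimulated 5 min with 25 nM vasopressin; phospho-ERK read by AlphaScreen SureFire after lysis.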
YjeE inh = displaces an ADP probe from E. coli YjeE (TsaE); purified YjeE enzyme, qHTS inhibition assay; Potency, µM; 71,000 compounds, 0.05% hits; AID 605
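Fluorescence polarization of a BODIPY Texas Red–ADP probe (2 uM) bound to purified YjeE (10 uM) was read after 15 min room-temperature incubation with compounds. Loss of polarization marks inhibitors; ADP serves as titrated control.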
* = called active by the depositor; [ ] = another dose, or the depositor's remark. An excerpt weighted towards active compounds, which were near 2.4% of everything screened. Calls come from the whole dose curve; as a rule, active = well fitted curve in the direction sought with a large enough effect; inconclusive = small, poorly fitted or top-dose-only effect, or another doubt; inactive = no such curve, though single readings can be large; an effect the other way counts as inactive or inconclusive.

O=C1CCC(=O)N1c1ccc(CSc2nnnn2C2CCCCC2)cc1 was read as BRCT inh green -6%, Pol III holo inh 10%, ALOX15 inhib 4%, BRCT inh red 2%, ERK AVP inh 16µM* and YjeE inh inactive.
`CSc1nc(-c2ccco2)nn1S(=O)(=O)c1ccc(C)cc1` gave BRCT inh green -1%, Pol III holo inh -2%, ALOX15 inhib 25µM*, BRCT inh red -2%, ERK AVP inh -13% and YjeE inh inactive.
For COC(=O)c1[nH]c2ccc(C)cc2c1NC(=O)Nc1ccccc1OC the results were BRCT inh green -2%, Pol III holo inh -4%, ALOX15 inhib 25µM*, BRCT inh red 2%, ERK AVP inh -5% and YjeE inh inactive.
`OC[C@H]1O[C@@H](OC[C@H]2O[C@@H](O)[C@H](O)[C@@H](O)[C@@H]2O)[C@H](O)[C@@H](O)[C@@H]1O` gave BRCT inh green -2%, ALOX15 inhib -6%[25.6 µM], BRCT inh red 2% and ERK AVP inh 4%.
Screening CCNc1ncc2ncc(=O)n(Cc3cccs3)c2n1 returned BRCT inh green 1%, Pol III holo inh -6%, ALOX15 inhib 6%, BRCT inh red 1%, ERK AVP inh -30% and YjeE inh inactive.
Screening Cn1cccc1Cc1nnc(SCC(=O)N2CCc3ccccc32)n1CCc1ccccc1 returned BRCT inh green 3%, Pol III holo inh 2%, ALOX15 inhib -23%, BRCT inh red -1%, ERK AVP inh 16µM* and YjeE inh inactive.
COc1ccc(OC)c2c(C)cc(N3CCN(C(=O)c4ccc(F)cc4)CC3)nc12 was read as BRCT inh green 0%, Pol III holo inh -4%, ALOX15 inhib -29%, BRCT inh red -2%, ERK AVP inh 32µM* and YjeE inh inactive.
`C=CCCC` gave BRCT inh green -1%, Pol III holo inh 0%, ALOX15 inhib 2%, BRCT inh red 2%, ERK AVP inh 6% and YjeE inh inactive.
For Cc1c(/N=C/c2ccco2)n(Cc2ccccc2)c2ccccc12 the results were BRCT inh green 0%, Pol III holo inh 4%[11.4 µM], ALOX15 inhib inconclusive, BRCT inh red -3%, ERK AVP inh 13µM* and YjeE inh inactive.
Screening CSC1=C(C#N)C(c2cccc(Br)c2)CC(=O)N1 (centres undefined) returned BRCT inh green 0%, Pol III holo inh 1%, ALOX15 inhib -17%, BRCT inh red -1%, ERK AVP inh 20µM* and YjeE inh inactive.
`COc1ccccc1NCCC(=O)OCC(=O)NCc1ccco1` gave BRCT inh green -4%, Pol III holo inh 46%, ALOX15 inhib inconclusive, BRCT inh red -5%, ERK AVP inh 16% and YjeE inh inactive.
`CN(C)C[C@H]1CCC2=C(C1=O)C(c1ccc(Cl)c(Cl)c1)C1=C(CC[C@H](CN(C)C)C1=O)O2` gave BRCT inh green -1%[15.4 µM], Pol III holo inh -9%[11.4 µM], ALOX15 inhib 14%[11.4 µM], BRCT inh red -2%[15.4 µM], ERK AVP inh 7%[11.5 µM] and YjeE inh inactive.
For CCOC(=O)c1nn(-c2ccc(OC)cc2)c(=O)c2c(N)scc12 the results were BRCT inh green -2%, Pol III holo inh -2%, ALOX15 inhib 7.9µM*, BRCT inh red -2%, ERK AVP inh inconclusive and YjeE inh inactive.
O=C(Nc1ccc(C(=O)Nc2ccc(C(=O)Nc3ccc(S(=O)(=O)O)c4cc(S(=O)(=O)O)cc(S(=O)(=O)O)c34)cc2)cc1)Nc1ccc(C(=O)Nc2ccc(C(=O)Nc3ccc(S(=O)(=O)O)c4cc(S(=O)(=O)O)cc(S(=O)(=O)O)c34)cc2)cc1 was read as BRCT inh green -8%, Pol III holo inh 32µM*, ALOX15 inhib inconclusive, BRCT inh red 56%, ERK AVP inh -21% and YjeE inh inactive.
`Cc1ccc(S(=O)(=O)OC2CCN(C)CC2)cc1` gave BRCT inh green -1%[15.4 µM], Pol III holo inh -4%[11.4 µM], ALOX15 inhib 7%[11.4 µM], BRCT inh red 0%[15.4 µM], ERK AVP inh 4%[11.5 µM] and YjeE inh inactive.
O=C(Cn1cc2c(n1)CCCCC2)N1CCCCC1 was read as BRCT inh green -3%, Pol III holo inh 0%, ALOX15 inhib 3%, BRCT inh red -2%, ERK AVP inh -15% and YjeE inh inactive.
Screening N#C/C(=C/c1ccc(N2CCCCCC2)o1)c1ccc(F)cc1 returned BRCT inh green 10%, Pol III holo inh -4%, ALOX15 inhib inconclusive, BRCT inh red 0%, ERK AVP inh 25µM* and YjeE inh inactive.
`CCn1c2ccccc2c2cc(Nc3cc(C)nc4ncnn34)ccc21` gave BRCT inh green 1%, Pol III holo inh 5%, ALOX15 inhib -24%, BRCT inh red -1%, ERK AVP inh 25µM* and YjeE inh inactive.
Screening Cc1cccc(N2CCN(C(=O)C3CCCN(S(=O)(=O)c4cccc5cccnc45)C3)CC2)c1C (centres undefined) returned BRCT inh green 2%, Pol III holo inh -6%, ALOX15 inhib -4%, BRCT inh red -1%, ERK AVP inh 1% and YjeE inh inactive.
Screening C[N+](C)(C)c1ncnc2c1ncn2[C@@H]1CCCCO1 returned BRCT inh green 0%[15.4 µM], Pol III holo inh -3%[11.4 µM], ALOX15 inhib 8%[11.4 µM], BRCT inh red 1%[15.4 µM], ERK AVP inh -13%[11.5 µM] and YjeE inh inactive.
Screening COC(=O)c1ccc(C(/C=C/[C@@H](C)C(=O)NCCN2CCCC2)NC(=O)OCc2ccccc2)cc1 (some centres undefined) returned BRCT inh green 0%, Pol III holo inh -2%, ALOX15 inhib 5%, BRCT inh red 0%, ERK AVP inh -14% and YjeE inh inactive.
For O[C@@H]1CC[C@H]2Cc3ccccc3N=C21 the results were Pol III holo inh -9% and YjeE inh inactive.
For CC(C)/C(=N/[N+](C)(C)C)c1ccccc1 the results were BRCT inh green -2%[15.4 µM], Pol III holo inh -5%[11.4 µM], ALOX15 inhib -5%[11.4 µM], BRCT inh red 0%[15.4 µM], ERK AVP inh 3%[11.5 µM] and YjeE inh inactive.
